Compounds with a hit are over-represented: about 3.1% of the library has one in this group of screens.
Pin1 inhibitor = qHTS Assay to Find Inhibitors of Pin1 | 390,000 tested, 0.009% active | Pin1 FP peptide displacement, HiFluor488, 10 min | Potency, µM (doses to about 115 µM), without a hit: at the highest dose activity, negative = inhibition, actives largely listed as inhibitors | Peptidyl-prolyl cis-trans isomerase NIMA-interacting 1 (Homo sapiens), Q13526; active = well fitted inhibition curve with a large enough effect in the polarisation, with a control signal flat, not every such curve was filed as active; inconclusive = small, poorly fitted or top-dose-only effect, or effect the other way, or a change in a side signal; inactive = no such curve, though single readings can be large or run the other way; the % refers to the polarisation; also: % is scaled to controls: 0 for no effect and ±100 for the full control effect
Tb PFK inh = qHTS Assay to Find Inhibitors of T. brucei phosphofructokinase. T. brucei PFK, ADP-Glo luminescence. AID 485367, 2010. Potency, µM (highest dose often 57.5 µM), for the others: at the highest dose activity, negative = inhibition, actives largely listed as inhibitors. ATP-dependent 6-phosphofructokinase (Trypanosoma brucei brucei), O15648. 330,000 tested, 0.17% active;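 also: 0% = uninhibited 1x PFK enzyme wells and -100% = no-enzyme wells; nearly all actives have a fitted effect of over 60% in size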
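In TEA buffer at pH 8.0 with 5 mM MgCl2, enzyme (1.25 nM) converted F6P (0.5 mM) and ATP (0.1 mM) for 45 min at room temperature. ADP product was read by luciferase luminescence.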
VDR inh = Inhibitors of the vitamin D receptor (VDR): qHTS. Vitamin D3 receptor (Homo sapiens), P11473. 400,000 tested, 0.93% active. Potency, µM, for the others: max response, negative = inhibition, hits mostly inhibitors. VDR-SRC2-3 peptide fluorescence polarization, 2 h; also: % is scaled to controls: 0 for no effect and ±100 for the full control effect
Target sequence (P11473 whole entry, looked up): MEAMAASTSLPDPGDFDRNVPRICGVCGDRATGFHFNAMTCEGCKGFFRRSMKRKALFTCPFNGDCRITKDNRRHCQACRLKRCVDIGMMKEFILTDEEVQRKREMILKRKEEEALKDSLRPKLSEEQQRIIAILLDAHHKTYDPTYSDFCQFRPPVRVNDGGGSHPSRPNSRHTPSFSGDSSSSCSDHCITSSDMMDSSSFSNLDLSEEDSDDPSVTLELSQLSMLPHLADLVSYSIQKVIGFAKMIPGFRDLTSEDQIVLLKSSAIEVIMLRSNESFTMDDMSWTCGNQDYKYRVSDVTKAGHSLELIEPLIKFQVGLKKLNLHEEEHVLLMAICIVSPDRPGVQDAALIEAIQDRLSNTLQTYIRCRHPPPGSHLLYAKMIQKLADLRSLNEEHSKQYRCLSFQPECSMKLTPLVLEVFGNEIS
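After 23 nl compound addition and a short centrifugation, plates sat for 2 hours at ambient temperature; polarization of fluorescence then indicated loss of VDR binding to peptide SRC2-3.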
ASM inhibitor = Inhibitors of Secretory Acid Sphingomyelinase (S-ASM): qHTS; Sphingomyelin phosphodiesterase (Homo sapiens), P17405; AID 504937, 2011; 340,000 tested, 0.006% active; placental ASM, HMU-PC fluorogenic substrate, 60 min; Potency, µM (top dose mostly 57.5 µM), for the others: at the top dose activity change, negative = inhibition, most hits filed as inhibitors
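Fluorescence read-out (Ex 386 nm, Em 447 nm) after stopping the reaction at pH 10. Enzyme: ASM from human placenta; substrate HMU-PC0, 9 uM final; 60 min, 37 °C. Compound preincubation 10 min, ambient temperature.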
TDP1 inh = qHTS Assay for Inhibitors of Tyrosyl-DNA Phosphodiesterase (TDP1). Tyrosyl-DNA phosphodiesterase 1 (Homo sapiens), Q9NUW8. recombinant TDP1, AlphaScreen DNA substrate cleavage. Potency, µM (top dose mostly 130 µM), for inactives: at the highest dose activity change, negative = inhibition, most hits filed as inhibitors. 350,000 tested, 0.28% active. AID 485290, 2010; also: % is scaled to controls: 0 for no effect and ±100 for the full control effect; nearly all actives have a fitted effect of over 40% in size
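Tdp1 1 nM final; 15 min RT w/ cpd; substrate 15 nM, 5 min; beads 10 ug/ml, 10 min; AlphaScreen read. Neg ctrl: no enzyme.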
PLK1 PBD block = qHTS for Inhibitors of PLK1-PDB (polo-like kinase 1 - polo-box domain): Primary Screen. Plk1 PBD binding of FITC phosphopeptide, fluorescence polarization. Potency, µM, for the others: max response, negative = inhibition, usual class: inhibitors. 360,000 tested, 2.8% active. AID 720504, 2013; also: series mostly up to about 57 µM; % is scaled to controls: 0 for no effect and ±100 for the full control effect; nearly all actives have a fitted effect of over 65% in size
The depositor's hits bear a star; ? = inconclusive; nt = no result shown; [ ] = dose if it differs, or a comment. Unless noted, calls follow the shape of the dose curve; as a rule, active = well fitted curve in the direction sought with a large enough effect; inconclusive = small, poorly fitted or top-dose-only effect, or another doubt; inactive = no such curve, though single readings can be large; an effect the other way counts as inactive or inconclusive. Potency is read from the fitted curve at half-maximal effect.

SMILES | Pin1 inhibitor | Tb PFK inh | VDR inh | ASM inhibitor | TDP1 inh | PLK1 PBD block
COC(=O)CN(c1nc(C)c(Br)c(OC)n1)S(=O)(=O)c1ccc(C)cc1 | -1% | 2% | 11% | -4% | 2% | 1%
O=C(NCCc1ccccc1)c1ccc2c(c1)N(Cc1ccc(Cl)cc1)C(=O)c1ccccc1S2(=O)=O | 29% | nt | ? | nt | -3% | nt
Cc1ccc(S(=O)(=O)NC(C)C(=O)Nc2cccc([N+](=O)[O-])c2)cc1 (stereo not drawn) | -3% | -1% | -2% | -4% | -11% | -6%
O=C(NC(c1ccccc1)c1ccccc1)c1ccc(S(=O)(=O)C(F)F)cc1 | 1% | -2% | 1% | -1% | 5% | -6%
CCOC(=O)N1CCN(C(=O)CCSc2ccc(Cl)cc2)CC1 | 2% | 2% | -7% | 0% | 7% | -2%
O=C1C(=O)c2ccccc2C(O)=C1c1ccccc1F | -11% | 5% | 1% | 4% | 3% | -7%
CCOc1ccc2nc3cc(N)ccc3c(N)c2c1 | nt | nt | 13µM* | nt | 6% | nt
Cn1ncc(S(=O)(=O)Cc2ccccc2)c(Cl)c1=O | 1% | -3% | ? | 3% | 5% | 3.4µM*
NS(=O)(=O)c1nn2cc(-c3ccccc3)nc2s1 | nt | nt | -18% | nt | 11% | nt
CCOC(=O)N1CCN(C(=O)CSc2nnc(-c3cc(OC)ccc3OC)o2)CC1 | -15% | 4% | ? | 2% | 0% | 3.4µM*
O=C(c1ccc(Br)cc1)C(CN1CCOCC1)c1ccccc1 (stereo not drawn) | 1% | -13% | 40µM* | 6% | nt | ?
CCOC(=O)c1cccc(Nc2nc(C(=O)OCC)nc3ccccc23)c1 | 0% | nt | 9% | nt | 5% | nt
CCOC(=O)c1ccc(N2C(=O)CC(SCC(=O)Nc3ccc(S(N)(=O)=O)cc3)C2=O)cc1 (stereo not drawn) | 1% | 20% | ? | 3% | 5% | 30µM*
COc1cccc(CNC(=O)CCNS(=O)(=O)c2ccc3c(c2)CC(C)N3C(C)=O)c1 (stereo not drawn) | -2% | 0% | ? | 3% | 0% | 27µM*
N#CC1=C2SCN(C3CCCCC3)CN2C(=O)CC1c1ccc(F)cc1 (stereo not drawn) | -7% | nt | 18µM* | nt | 5% | nt
CO/N=C(\C(=O)N[C@@H]1C(=O)N2C(C(=O)O)=C(COC(C)=O)CS[C@H]12)c1csc(N)n1 | nt | nt | 71µM* | nt | -12% | nt
Cc1cccc(OC(=O)n2c(=S)oc3cc(Cl)ccc32)c1 | 2% | -5% | 5% | 2% | 6% | 30µM*
Cc1ccc(NC(=O)CCS(=O)(=O)c2ccc3nc(C)sc3c2)cc1 | 1% | 0% | -10% | 2% | 0% | 27µM*
COC(=O)c1ccc(CSc2nc3c(cnn3-c3ccc(C)c(C)c3)c(=O)[nH]2)o1 | 1% | -2% | -19% | 3% | 0% | 27µM*
Cn1nnnc1SCC1=C(C(=O)O)N2C(=O)C(NC(=O)C3CC3c3ccccc3)C2SC1 (stereo not drawn) | ? | -21% | ? | -2% | -13% | ?
CO[C@H]1C([C@@]2(C)O[C@@H]2CC=C(C)C)[C@]2(CC[C@H]1OC(=O)/C=C/C=C/C=C/C=C/C(=O)O)CO2 (stereo partly drawn) | nt | nt | 35µM* | nt | -1% | nt
COc1ccc(-c2cc(=O)oc3c(C)c(OCC(=O)N[C@@H](Cc4ccc(O)cc4)C(=O)O)ccc23)cc1 | ? | 4% | -24% | -11% | nt | -8%
CC1=C(c2ccc(C(C)C)cc2)S(=O)(=O)N=C1N1CCN(C(=O)c2ccco2)CC1 | 75% | -9% | ? | 18% | -4% | 27µM*
O=c1[nH]c2ccc(NC(=S)Nc3ccccc3)cc2[nH]1 | 1% | 0% | -2% | 4% | -5% | ?
O=C(CSc1nc(-c2ccco2)nc2cc(=O)[nH]n12)Nc1ccc(F)cc1 | ? | nt | -4% | nt | 0% | nt
CCC(CC)c1nn2c(=O)cc(COc3ccc(NC(=O)c4ccccc4C)cc3)nc2s1 | 32% | nt | 7% | nt | -1% | nt

Compound activity as filed in PubChem.
